Among all 260,000 compounds or so, about 2,200 (0.85%) were called active.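 How the source made its calls: active means compounds whose cAMP rise, as percent of the full-agonist control response, exceeds 60; inactive means the rest.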 Many of the other results were omitted from the sample, so actives are more common in it than they were.

In PubChem BioAssay AID940 (Emory University Molecular Libraries Screening Center, 2007) one finds induction data, which are given here for 27 compounds.

Chain of Prostaglandin E2 receptor EP2 subtype (Homo sapiens) (P43116 whole entry, looked up): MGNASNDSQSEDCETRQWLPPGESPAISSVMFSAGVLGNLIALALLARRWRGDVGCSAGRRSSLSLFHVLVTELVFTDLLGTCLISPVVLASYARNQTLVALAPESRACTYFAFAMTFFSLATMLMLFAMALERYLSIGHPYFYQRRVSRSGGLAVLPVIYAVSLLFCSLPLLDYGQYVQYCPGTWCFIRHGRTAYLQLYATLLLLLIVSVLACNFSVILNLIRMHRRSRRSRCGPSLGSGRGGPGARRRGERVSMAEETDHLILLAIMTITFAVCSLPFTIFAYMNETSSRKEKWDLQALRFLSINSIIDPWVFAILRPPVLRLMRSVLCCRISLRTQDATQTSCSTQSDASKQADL

The experiment has as its target Prostaglandin E2 receptor EP2 subtype (Homo sapiens) (UniProt P43116). The experiment in a line: EP2 receptor modulators, cAMP readout, primary screen, cell-based, HTRF cAMP, PGE2 stimulation (AID 940).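 Further: rat C6 glioma line stably carrying human EP2 under a CMV promoter; the protocol text gives 20 µM as final concentration; 100% = response of wells given 1 µM PGE2.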 As to conditions: EP2-expressing cells, cAMP HTRF FRET, PGE2 co-stimulation; at 25 µM; active compounds read high. (TR-FRET usually uses a lanthanide donor and a delayed reading to cut background.)
Regarding `COc1cc2[nH]c(=O)c(C(=O)NCc3ccc4c(c3)OCO4)c(O)c2cc1OC`, the induction was 4.8% (inactive).

`CCn1c(COc2ccc(OC)cc2)nnc1SC(C)C(=O)Nc1ccccc1C` (configuration not stated): the induction was 28.9% (inactive).

On to `O=C(NCCO)C(=O)NCC1COc2ccccc2O1` (configuration not stated), for which the induction was -12.4% (inactive).

Regarding `COC(=O)c1sccc1NC(=O)COc1ccc(Cl)cc1`, the induction was 61.7% (active).

With `CC(C)(C)c1cc(P(=O)(c2ccccc2)c2ccccc2)ccc1O`, the induction was 66.9% (active).

For the compound `CC(=O)c1c(-c2ccccc2)c2ccccc2[nH]c1=O`, the induction was 7.65% (inactive).

Consider `O=P(O)(CP(=O)(c1ccccc1)c1ccccc1)c1ccccc1O`, for which the induction was -5.29% (inactive).

With `Cc1ccc(OCCCn2c(=O)oc3ccccc32)cc1`, the induction was -12.8% (inactive).

As to `Cc1ccc(CC(=O)NCc2ccco2)cc1`, the induction is 8.03% (inactive).

Consider `CC(=O)Nc1c[nH]c(=O)[nH]c1=O`, for which the induction is -5.98% (inactive).

With `CC1=CC(C)(C)N(C(=O)CSc2nccn2C)c2cc(C)ccc21`, the induction is 43.9% (inactive).

Take `Cc1ccccc1C(=O)Nc1ccccc1Sc1ccccc1`: the induction is 73.8% (active).

Regarding `Cc1ccccc1N(C(=O)c1ccco1)C(C(=O)NC1CCCC1)c1ccco1` (configuration not stated), the induction was 15% (inactive).

As for `Cn1nnc2cc(NC(=O)Nc3ccc(F)cc3)ccc21`, the induction is -20.8% (inactive).

For `CC(C)(C)c1nn(-c2ccc(F)cc2)c2[nH]c(=O)c(CNCCc3ccncc3)cc12`, the induction was -25.4% (inactive).

`COc1cccc(NC(=O)C(C#N)Cc2cccnc2)c1` (configuration not stated): the induction is 2.36% (inactive).

Turning to `CCCc1cc(-c2n[nH]c(=S)n2CC)c2ccccc2n1`, the induction was 20.9% (inactive).

For the compound `CC(=O)Nc1nonc1-c1nc2ccccc2n1Cc1ccccn1`, the induction is 4.24% (inactive).

Consider `Cc1cccc(Cn2c(SCCO)nc3c2c(=O)n(C)c(=O)n3C)c1`, for which the induction was 25.1% (inactive).

For the compound `CCOc1ccc2nc(Nc3nc(C)c(C(C)=O)c(C)n3)nc(C)c2c1`, the induction was -18.1% (inactive).

As to `O=Cc1ccc(Oc2cccc(C(F)(F)F)c2)nc1`, the induction is 16.6% (inactive).

As for `CCOC(=O)c1sc2nc(C)[nH]c(=O)c2c1C`, the induction was 15.6% (inactive).

As to `COc1ccc(NCc2nnc(SCC(=O)Nc3ccccc3OC)n2C)cc1`, the induction is -42.3% (inactive).

With `C=CCn1cnc2sc(C)c(-c3ccc(Cl)cc3)c2c1=O`, the induction was 72.1% (active).

Take `CNCC(O)c1ccc(O)c(O)c1` (configuration not stated): the induction is 68.4% (active).

Turning to `CC(C)CCSc1ncnc2c1oc1nc3c(cc12)COC(C)(C)C3`, the induction is 29.9% (inactive).

For `O=C(NCC1CCCO1)C(=O)Nc1cc(Cl)cc(Cl)c1` (configuration not stated), the induction is -89.4% (inactive).
